# Data taken from the OligoGym collection.
# Biological target: KCNH5
# Experiment: pooled miR-30 sensor sort-seq; sequence = guide strand
# Details: shRNA
# Further: reference of the scale not given here.
row,Sequence,sensor-assay potency score (higher = more potent)
1,TTTCTTCACATCACTGATCTTA,0.0331
2,TTTTCTTGTACAGAAGAACTTC,0.0958
3,TTCCACTGTCACAAGAATCTGT,0.6
4,TAAACAAGACAGCAGATCGATC,-1.19
5,TTGAACTTCTGGAAGAGCTTTC,-0.184
6,TATACAAGCAATATCTATGTTT,-0.652
7,TTACATATCAAAATCCATGTGT,0.412
8,TTGAACAACGTAATATCCTTGA,0.815
9,TAGAGTTTTAGGAAGTCCCGTA,-0.0513
10,TTCGTGTTTGACTTCCTGCAGT,-0.357
11,TGAGACACTAAAAATATCCTGA,0.518
12,TTTGAACAACGTAATATCCTTG,-0.17

# Biological target: KCNJ11
# Experiment: as above
# Details: shRNA
row,Sequence,sensor-assay potency score (higher = more potent)
1,TCATCGGCCAGGTAGGAGGTGC,-0.639
2,ATGCTTGCTGAAGATGAGGGTC,-1.14
3,TTGACGGTGTTGCCAAACTTGG,-1.46
4,TTTGACGGTGTTGCCAAACTTG,-0.73
5,TTGGAGTAGTCCACAGAGTAAC,-1.69
6,TACAATGGGCACAAAGCGCTGG,0.352
